AMA1 RON2 block – inhibitors of Plasmodium falciparum AMA1-RON2 interaction; AlphaScreen AMA1-biotinylated RON2 peptide binding; Potency, µM (series often up to 58.2 µM), hits mostly inhibitors; 360,000 compounds, 0.2% hits; AID 720542; also: nearly all actives have a fitted effect of over 45% in size
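AMA1 (3D7) with his tag at 25 nM final met compounds first, then biotinylated RON2 peptide at 25 nM; detection used donor plus acceptor beads, 10 µg/mL apiece, read by AlphaScreen after 30 min at room temperature.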
Shiga toxin inh – blocks Shiga toxin action in Vero cells. inhibition, % at 38.7 µM. Vero cells, Shiga toxin protein synthesis inhibition reporter. AID 2315. 290,000 compounds, 9.2% hits; in the data active = inhibition mostly above about 28%, no sharp cut-off; inactive = mostly below about 43%
SARS PLP yeast – inhibitors of SARS-CoV papain-like protease in yeast; S. cerevisiae expressing SARS-CoV PLpro, growth rescue; Potency, µM (series often up to 32.9 µM), usual class: activators; 330,000 compounds, 0.19% hits; calls by dose curve; also: nearly all actives have a fitted effect of over 55% in size
Pf growth 48h – inhibits P. falciparum growth in the first generation, 48 h; P. falciparum luciferase growth in erythrocytes, 48 h; Potency, µM (top dose mostly 28.7 µM), most hits filed as inhibitors; 310,000 compounds, 5.9% hits; AID 504832
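Here the parasites carry a stable luciferase gene and grow inside erythrocytes in Albumax-based RPMI medium with compound for one erythrocytic cycle. Activity is scored as loss of luminescent signal.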
Pf growth 96h – inhibits malaria parasite growth, 96 h; P. falciparum luciferase reporter growth, 96 h; Potency, µM (top dose mostly 28.7 µM), usual class: inhibitors; 320,000 compounds, 6.9% hits; AID 504834
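Infected RBCs, 2% Hct / 0.05% parasitemia final; luciferase-reporter P. falciparum; cpd 96 h, 37 C, 5% CO2; luciferase detection reagent; luminescence.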
CHX counter – affects cycloheximide protein synthesis inhibition readout, counter-screen. max response, %. cell reporter, cycloheximide protein synthesis inhibition counterscreen. 300,000 compounds, 12% hits; in the data active = max response mostly above about 13%, no sharp cut-off; inactive = mostly below about 14%; also: read at 38.3 µM for the half of the compounds with a filed dose
A number is an active result; 0 = inactive; ? = inconclusive; - = not tested or not shown; [ ] = dose if it differs, or a comment. Sampled rows, rich in hits. Any-hit rate of the full collection: about 19%. Unless noted, calls follow the shape of the dose curve; as a rule, active = well fitted curve in the direction sought with a large enough effect; inconclusive = small, poorly fitted or top-dose-only effect, or another doubt; inactive = no such curve, though single readings can be large; an effect the other way counts as inactive or inconclusive.

SMILES	AMA1 RON2 block	Shiga toxin inh	SARS PLP yeast	Pf growth 48h	Pf growth 96h	CHX counter
O=C(Nc1ccncc1)c1cccn(Cc2ccccc2)c1=O	0	0	0	0	?	0
C/C(=C\[C@@H](NP(=O)(c1ccccc1)c1ccccc1)c1ccccc1)CO[Si](c1ccccc1)(c1ccccc1)C(C)(C)C	0	-	-	-	-	-
CCOC(=O)c1c(NC(=O)COC(=O)Cc2ccccc2[N+](=O)[O-])sc(C(=O)N(C)C)c1C	0	-	0	?	0	-
Cc1nn(C)cc1/C=C/C(=O)c1ccc(O)cc1	0	40	0	0	0	38
O=C(NCC1CCCCC1)C1(CC2CC(c3ccc(Cl)cc3)=NO2)CCNCC1 (stereo not drawn)	0	0	0	?	?	0
CCn1c(SCC(=O)N/N=C/c2c[nH]c3ccccc23)nnc1-c1ccc(C(C)(C)C)cc1	0[2.32 µM]	0	0	?	10µM	0
CCc1ccc(-c2csc(-c3c[nH]c4ccccc34)n2)cc1	0	38.4	0	0	?	61.8
CC(=C/c1ccco1)/C=N/NC(=O)CSc1nnc(SCc2ccc(C)cc2)s1	0[2.32 µM]	33	0	0	0	45
O=C(COc1ccccc1)N=C1SC2CS(=O)(=O)CC2N1Cc1ccccc1 (stereo not drawn)	0	0	?	?	13µM	0
O=C(Nc1ccc(N2CCCCC2)c(Cl)c1)c1ncn[nH]1	0	0	0	0.47µM	0[5.75 µM]	0
COc1ccccc1C1(CCNC(C)c2cccs2)CCOC(C(C)C)C1 (stereo not drawn)	0	0	0	8.3µM	8.3µM	0
Clc1cccc(CSc2nnc(-c3c[nH]c4ccccc34)o2)c1	0	0	0	-	0	9.8
COC(=O)c1cc(-c2c(C)nn(-c3ccccc3)c2C)n[nH]1	0	57.5	0	0	0	25.8
CCCCNc1nnc(SCC(=O)c2c[nH]c3ccccc23)s1	0[11.6 µM]	0	0	10µM	8.3µM	0
COC(=O)Nc1sc2c(c1C(=O)NCc1ccco1)CCCC2	0	0	0	0	?	0
Cc1ccc(NCc2ccc(C)s2)cc1	-	66	0	0	0	37
OCCN1CCN(Cc2cc(Br)cc(Br)c2O)CC1	0	0	0	0	0	0
COc1cc(CNCc2ccccn2)ccc1OCc1cccc(Cl)c1	0	0	0	?	?	24.8
CCN1CCN(Cc2ccc(NC(=O)Nc3ccc(OC)cc3)cc2)CC1	0	42.4	0	?	0	21.0
CCOC(=O)C1=C(COC(=O)CNS(=O)(=O)c2ccc(C)c(C)c2)NC(=O)NC1C (stereo not drawn)	0	-	-	-	-	-
CN(C)c1ccc(C=C2C(=O)NC(=O)NC2=O)cc1	0	-	-	-	-	-
CC(C)(C)c1nnc(N/N=C/c2ccccc2)n(N)c1=O	0	0	0	0	0	11
COCCNC(=O)C(c1ccc(C)cc1)N(C(=O)CCC(=O)Nc1ccccn1)c1ccccc1C (stereo not drawn)	0	0	0	0	8.3µM	0
COc1ccccc1C(=O)C1Nc2ccccc2-c2nnc(SC)nc2O1 (stereo not drawn)	0	0	0	0	?	0
CCC(=O)N(CCC1(c2ccccc2OC)CCOC(C(C)C)C1)Cc1ccco1 (stereo not drawn)	0	0	0	10µM	10µM	26
SMILES	AMA1 RON2 block	Shiga toxin inh	SARS PLP yeast	Pf growth 48h	Pf growth 96h	CHX counter
CCOC(=O)Nc1ccc(C(=O)/C=C/c2ccccc2)cc1	0	0	0	0	?	22
COc1cccc(CNC(=O)CCc2nnc(C3CCCCC3)o2)c1	0	0	0	0	0	0
CN1CCC(=O)N(CCSc2ccccc2)CC1	0	49	0	0	0	43
CC1CC(CCN)(c2ccccc2)C(C)CN1C (stereo not drawn)	0	0	0	?	0	0
COc1ccc(-n2c(N)c(C(=O)NCc3ccco3)c3nc4ccccc4nc32)cc1OC	0	0	0	13µM	?	0
CCOc1ccccc1C(=O)Nc1ccc(-n2nncc2C(C)(C)C)cc1	0	0	0	?	?	0
COc1ccc(N2C(=O)C3NN=C(C(=O)OCc4ccccc4)C3C2=O)cc1 (stereo not drawn)	0	0	0	0	0	0
COc1cccc(Nc2nc(C(N)C3CCCCC3)cs2)n1 (stereo not drawn)	0	-	-	-	-	-
COc1ccc(/C(O)=C2/C(=O)C(=O)N(CCCN3CCOCC3)C2c2ccc(N(C)C)cc2)cc1 (stereo not drawn)	0	-	0	0	?	0
COC(=O)C1=C(C)NC(=S)NC1c1ccc(N(CCCl)CCCl)cc1Cl (stereo not drawn)	0	-	-	-	-	-
NNS(=O)(=O)c1ccc(Sc2ccccn2)c([N+](=O)[O-])c1	0	0	0	0	0	15
COc1c(Cl)cnn(-c2ccc(C)cc2)c1=O	0	66	0	?	0	25
CC(C)(C)[C@H]1C=C(C(=O)N2CCN(Cc3ccccc3)CC2)O[C@@H](OCc2ccc(CO)cc2)C1	0	0	0	?	?	0
NC(=O)c1ccc(-c2ccc(Br)cc2)o1	0	56.3	0	?	0	0
O=C(c1ccccc1)C(CN1CCCC1)c1ccccc1 (stereo not drawn)	0	0	0	?	12µM	0
COc1ccc(NC(=O)c2ccco2)cc1NC(=O)c1c(OC)cccc1OC	0	0	0	0	2.33µM	0
NC(=O)c1cccnc1Nc1cccc([N+](=O)[O-])c1	0	84	0	0	0	48
COc1ccc(C(=O)Nc2nnc(Cc3ccc(OC)c(OC)c3)s2)cc1	0	0	0	0	0	11.1
COc1ccc(NC(=O)c2sc3nc(-c4cccnc4)ccc3c2N)cc1OC	0	0	0	?	?	0
COC(=O)C1=C(c2ccc(F)cc2OCc2ccccc2)C[C@@H]2CC[C@H]1N2C(=O)N1CCC(C)CC1	0	-	0	7.38µM	?	-
Cc1cccc(NC(=O)C(Cc2ccccc2)n2cccc2)c1 (stereo not drawn)	0	0	0	?	?	0
CCOc1ccc(N/C=C/C(=O)c2ccc(C)cc2)c([N+](=O)[O-])c1	0	64	0	0	0	42
COc1ccc(OC)c(NC(=O)Cc2coc3cc(C)cc(C)c23)c1	0	0	0	-	0	0
COc1cc(C(=O)Oc2cc(N)n(S(=O)(=O)c3ccc(F)cc3)n2)cc(OC)c1OC	0	0	0	0	4.7µM	0
COc1ccc(CC(=O)N(C)Cc2ccc(Cl)cc2)cc1S(=O)(=O)N1CCOCC1	0	-	0	?	?	-
COc1ccc(N(CCC#N)C(=O)/C(C#N)=C\c2cccs2)cc1	0	0	0	0	0	20
COC(=O)CCC(C)C1CCC2C3C(OC(C)=O)CC4CC(O)CCC4(C)C3CC(O)C12C (stereo not drawn)	0	-	-	-	-	-
CCN(CC)C(=O)c1ccccc1NS(=O)(=O)c1cccs1	0	0	0	0	0	0
